Measurements published in PubChem BioAssay (NCATS).
Results filed as inconclusive are left out. Where a call stands in place of a potency, no number is given. Calls of active or inactive are those of the source. Calls follow the shape of the dose curve; as a rule, active = well fitted curve in the direction sought with a large enough effect; inconclusive = small, poorly fitted or top-dose-only effect, or another doubt; inactive = no such curve, though single readings can be large; an effect the other way counts as inactive or inconclusive.

How the values were obtained:
[1] = Validation qHTS assay for inhibitors of Activation Induced Cytidine Deaminase (AID): UDG Counterscreen signal (AID 1347427)
Method in brief: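 Counterscreen read of UDG activity (2 U/mL, 4/3x) in the FRET deamination format with AID (1 uM, 4/3x), DJC20/DJC23 substrates (250 nM, 4x), 4 h at room temperature. NaOH stop, fluorescence at 560 ex/665 em.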

[2] = target: Single-stranded DNA cytosine deaminase (Homo sapiens) (UniProt Q9GZX7); assay: Validation qHTS assay for inhibitors of Activation Induced Cytidine Deaminase (AID): AID signal (AID 1347429); also: potency is read from the fitted curve at half-maximal effect
Method in brief: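 FRET deamination assay: 1 uM AID (4/3x stock) with UDG, compound up to 114 uM, then 250 nM DJC20/DJC23 substrate (4x stock) for 4 hr at room temperature. NaOH added, 30 min; fluorescence read 540/590 nm.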

[3] = qHTS to identify inhibitors of the type 1 interferon - major histocompatibility complex class I in skeletal muscle: primary screen against the NCATS Mechanism Interrogation Plate v5.0 (MIPE) Libary (AID 1347411); also: nearly all actives have a fitted effect of over 65% in size
Method in brief: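 Immortalized human myoblasts (C25cl48) with HiBit knocked into endogenous HLA-B*08:01 were stimulated with 4 ng/ml IFN-beta and given compounds in 11-point 1:3 titration from 46 uM. After 24 h at 37 C, lytic HiBiT luminescence was read.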

[4] = target: Protein phosphatase 1D (Homo sapiens) (UniProt O15297); assay: RapidFire Mass Spectrometry qHTS Assay for Modulators of WT P53-Induced Phosphatase 1 (WIP1) (AID 1347424);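 also: amount of dephosphorylated VEPPL-S-QETFS peptide product formed by WIP1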; also: potency is read from the fitted curve at half-maximal effect
Method in brief: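 10 nM WIP1 preincubated with compounds 1 hr at room temperature in pH 7.5 Tris buffer with 30 mM MgCl2, 1 mM TCEP; 2 uM VEPPL-pS-QETFS phosphopeptide for 5 min, formic acid quench; dephosphorylated product quantified by RapidFire MS against labelled standard.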

[5] = target: Protein phosphatase 1D (Homo sapiens) (UniProt O15297); assay: Rhodamine-PBP qHTS Assay for Modulators of WT P53-Induced Phosphatase 1 (WIP1) (AID 1347425)
Method in brief: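 The read-out is the change in Rhodamine-PBP fluorescence (f1 - f0, ex 525/em 598 nm) as Pi is released, read each minute for 11 min. Final reaction: 5 nM WIP1, 10 uM phosphopeptide VEPPL-pS-QETFS, 10 uM Rh-PBP, 50 mM Tris-HCl pH 7.5, 30 mM MgCl2. Compound was preincubated with enzyme for 1 hour at room temperature.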

Sequence of Single-stranded DNA cytosine deaminase (Homo sapiens) (Q9GZX7 whole entry, looked up): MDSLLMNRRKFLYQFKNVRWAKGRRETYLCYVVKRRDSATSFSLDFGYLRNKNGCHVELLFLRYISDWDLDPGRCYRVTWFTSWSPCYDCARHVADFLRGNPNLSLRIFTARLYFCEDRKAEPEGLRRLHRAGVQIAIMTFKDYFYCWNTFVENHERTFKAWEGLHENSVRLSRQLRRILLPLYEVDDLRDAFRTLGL
Sequence of Protein phosphatase 1D (Homo sapiens) (O15297 whole entry, looked up): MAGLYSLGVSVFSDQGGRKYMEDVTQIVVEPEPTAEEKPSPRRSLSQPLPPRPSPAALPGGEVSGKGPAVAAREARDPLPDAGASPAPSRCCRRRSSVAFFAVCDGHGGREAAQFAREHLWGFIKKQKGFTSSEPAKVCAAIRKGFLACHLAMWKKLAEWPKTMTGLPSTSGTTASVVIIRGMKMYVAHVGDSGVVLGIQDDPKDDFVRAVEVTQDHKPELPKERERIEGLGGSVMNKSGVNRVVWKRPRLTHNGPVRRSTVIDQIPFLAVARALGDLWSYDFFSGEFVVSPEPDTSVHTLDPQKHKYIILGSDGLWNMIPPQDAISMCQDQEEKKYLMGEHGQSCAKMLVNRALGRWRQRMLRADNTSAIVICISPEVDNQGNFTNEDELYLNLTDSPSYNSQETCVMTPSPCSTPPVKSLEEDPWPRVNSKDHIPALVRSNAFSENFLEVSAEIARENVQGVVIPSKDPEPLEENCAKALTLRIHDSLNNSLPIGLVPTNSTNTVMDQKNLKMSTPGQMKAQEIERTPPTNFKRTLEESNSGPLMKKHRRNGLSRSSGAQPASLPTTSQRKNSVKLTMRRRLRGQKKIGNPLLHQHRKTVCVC

In the case of `C=CCN1CCc2cccc3c2[C@H]1Cc1ccc(O)c(O)c1-3`, the Potency [1] is reported as “inactive” and the Potency [2] is reported as “inactive”.

In the case of `Cc1cc([C@@H]2CCCN2C)on1`, the Potency [1] is reported as “inactive” and the Potency [2] is reported as “inactive”.

With `Ic1ccccc1CNC1C2CCN(CC2)C1C(c1ccccc1)c1ccccc1` (configuration not stated) the Potency [1] was “inactive” and the Potency [2] was “inactive”.

For `COc1cc(C)[nH]c(=O)c1CNC(=O)c1c(C)n([C@H](C)C2CCOCC2)c2ccccc12`, the outcome [3] was “inactive”.

With `OCc1cnc[nH]1` the Potency [1] was “inactive” and the Potency [2] was “inactive”.

With `Cc1sc2ccccc2c1CC1=NCCN1` the Potency [1] was “inactive” and the Potency [2] was “inactive”.

In the case of `C[CH2][Hg][S]c1ccccc1C(=O)O`, the Potency [4] is reported as 35.5 µM (active).

In the case of `O=S1(=O)N(CCN2CC=C(c3c[nH]c4cc(F)ccc34)CC2)c2cccc3c2N1CCC3`, the Potency [1] is reported as “inactive”.

For `C[N+]1(C)CCOC(O)(c2ccc(-c3ccc(C4(O)C[N+](C)(C)CCO4)cc3)cc2)C1` (configuration not stated), the Potency [1] was “inactive”.

In the case of `NCCc1ccc(S(=O)(=O)F)cc1`, the Potency [1] is reported as “inactive” and the Potency [2] is reported as “inactive”.

For `NC(=O)CI`, the Potency [1] was “inactive” and the Potency [2] was “inactive”.

In the case of `CCNC(=O)[C@H]1O[C@@H](n2cnc3c(N)ncnc32)[C@H](O)[C@@H]1O`, the Potency [1] is reported as “inactive” and the Potency [2] is reported as “inactive”.

With `COc1ccc2c(c1)[C@@]13CCCC[C@H]1[C@@H](C2)NCC3` the Potency [1] was “inactive” and the Potency [2] was “inactive”.

With `Cc1[nH]c2ccc(O)cc2c1CCN` the Potency [1] was “inactive” and the Potency [2] was “inactive”.

For `CNc1ccc2oc(C[C@H]3O[C@@]4(CC[C@H]3C)O[C@H]([C@H](C)C(=O)c3ccc[nH]3)[C@H](C)C[C@H]4C)nc2c1C(=O)O`, the Potency [1] was “inactive” and the Potency [2] was “inactive”.

For `CCCN(CCC)CCc1ccc(O)c(O)c1`, the Potency [1] was “inactive” and the Potency [2] was “inactive”.

With `CCCN1CCc2cccc3c2[C@H]1Cc1ccc(O)c(O)c1-3` the Potency [1] was “inactive” and the Potency [2] was “inactive”.

In the case of `CC(C)(C)c1o[nH]c(=O)c1CC(N)C(=O)O` (configuration not stated), the Potency [1] is reported as “inactive” and the Potency [2] is reported as “inactive”.

In the case of `NC(=O)c1cc(N2CC2)c([N+](=O)[O-])cc1[N+](=O)[O-]`, the Potency [1] is reported as “inactive” and the Potency [2] is reported as “inactive”.

With `O=[N+]([O-])/C=C/c1ccc2c(c1)OCO2` the Potency [1] was “inactive” and the Potency [2] was “inactive”.

With `CC1(C(=O)O)C2CCC(O2)C1(C)C(=O)O` (configuration not stated) the Potency [1] was “inactive” and the Potency [2] was “inactive”.

For `C[Se]C[C@H](N)C(=O)O`, the Potency [1] was “inactive” and the Potency [2] was “inactive”.

In the case of `N[C@@H](Cn1ccc(=O)[nH]c1=O)C(=O)O`, the Potency [1] is reported as “inactive” and the Potency [2] is reported as “inactive”.

In the case of `CCOc1ccccc1-n1c(C(C)N2CCN(C(=O)COc3ccc(Cl)cc3)CC2)nc2ccccc2c1=O` (configuration not stated), the outcome [3] is reported as “inactive”.

With `C[C@]12CC[C@H]3[C@@H](CC[C@@]45O[C@@H]4C(O)=C(C#N)C[C@]35C)[C@@H]1CC[C@@H]2O` the outcome [3] was “inactive”.

In the case of `CN1CCC(c2c[nH]c3ccc(O)cc23)CC1`, the Potency [1] is reported as “inactive” and the Potency [2] is reported as “inactive”.

With `C[C@@H]1O[C@H](C[N+](C)(C)C)CS1` the Potency [1] was “inactive” and the Potency [2] was “inactive”.

In the case of `CC(N)Cc1c[nH]c2ccc(O)cc12` (configuration not stated), the Potency [1] is reported as “inactive” and the Potency [2] is reported as “inactive”.

With `NCCc1c[nH]c2ccc(C(N)=O)cc12` the Potency [1] was “inactive” and the Potency [2] was “inactive”.

With `CCCN(CCC)C1Cc2cc(OC)c(OC)cc2C1` the Potency [1] was “inactive” and the Potency [2] was “inactive”.

In the case of `Nc1ccc(CCN2CCN(c3cccc(C(F)(F)F)c3)CC2)cc1`, the Potency [1] is reported as “inactive” and the Potency [2] is reported as “inactive”.

With `CN1C2CCC1CC(OC(c1ccccc1)c1ccccc1N)C2` (configuration not stated) the Potency [1] was “inactive” and the Potency [2] was “inactive”.

In the case of `CC1=C2C[C@H]3[C@@H](CC=C4C[C@@H](O)CC[C@@]43C)[C@@H]2CC[C@]12O[C@@H]1C[C@H](C)CN[C@H]1[C@H]2C`, the outcome [3] is reported as “inactive”.

For `CC(C)(O)[C@@H]1C2OC(=O)[C@@H]1[C@]1(O)C[C@H]3O[C@]34C(=O)O[C@H]2[C@]14C` (tested in a mixture with another compound), the Potency [1] was “inactive” and the Potency [2] was “inactive”.

For `CCCSP(=O)(OCC)SCCC`, the Potency [4] was “inactive” and the outcome [5] was “inactive”.

For `CC(=O)c1c(O)c(C)c(O)c(Cc2c(O)c3c(c(C(=O)/C=C/c4ccccc4)c2O)OC(C)(C)C=C3)c1O`, the outcome [3] was “inactive”, the Potency [1] was “inactive” and the Potency [2] was 31.6 µM (active).

With `CO[C@H]1CC=C2CCN3CCC4=C(CC(=O)OC4)[C@]23C1` the Potency [1] was “inactive” and the Potency [2] was “inactive”.

For `COc1ccc2[nH]cc(CCN)c2c1`, the Potency [1] was “inactive” and the Potency [2] was “inactive”.

For `CC(N)c1cccc(Cl)c1Cl` (configuration not stated), the Potency [1] was “inactive” and the Potency [2] was “inactive”.

For `C=CCN1CC[C@]23c4c5ccc(O)c4O[C@H]2/C(=N/NC(=O)c2ccccc2)CC[C@@]3(O)[C@H]1C5`, the Potency [1] was “inactive” and the Potency [2] was “inactive”.

In the case of `C[C@@H]1[C@@H]2Cc3ccc(O)cc3[C@@]1(C)CCN2CC1CC1`, the Potency [1] is reported as “inactive” and the Potency [2] is reported as “inactive”.

In the case of `COc1ccc2c(c1)C13CCCCC1C(C2)N(C)CC3` (configuration not stated), the Potency [1] is reported as “inactive” and the Potency [2] is reported as “inactive”.

In the case of `C[N+]1(C)CCN(c2ccccc2)CC1`, the Potency [1] is reported as “inactive” and the Potency [2] is reported as “inactive”.

For `Oc1ccc2c3c1O[C@H]1c4[nH]c5ccccc5c4C[C@@]4(O)C(C2)N(CC2CC2)CCC314` (some centres not stated), the Potency [1] was “inactive” and the Potency [2] was “inactive”.
